Assay results from PubChem BioAssay (Tox21).
Results filed as inconclusive are left out. Calls of active or inactive are those of the source. Unless noted, the call rests on the fitted dose curve.

How the values were obtained:
[1] = qHTS assay to identify small molecule agonists of the androgen receptor (AR) signaling pathway in the presence of an antagonist - cell viability counter screen (AID 1259379; active means well fitted curve in the direction sought with a large enough effect in the repeat runs; an effect the other way counts as inactive or inconclusive;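 further: MDA-kb2 human breast cancer cells carrying an MMTV luciferase reporter; series mostly up to about 92 µM; nearly all actives have a fitted effect of over 25% in size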)
How it was run: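 Cells: MDA-kb2 (MMTV-luc, AR and GR elements), 3,000/well, 5 hr settle. Added: nilutamide 3.0uM final, then compounds (15 conc.). Incubation: 16 hr, 37C, no CO2. Read-out: CellTiter-Fluor, 1 hr, fluorescence.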

[2] = qHTS assay to identify small molecule agonists of the estrogen receptor beta (ER-beta) signaling pathway - cell viability counter screen (AID 1259380; active means well fitted curve in the direction sought with a large enough effect in the repeat runs; an effect the other way counts as inactive or inconclusive; further: nearly all actives have a fitted effect of over 30% in size; further: potency means the concentration at half of the fitted maximal effect)
How it was run: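 HEK293T ER-beta-UAS-bla; 2% CS-FBS; 6 hr pre-plate, 16 hr cpd at 37C/5% CO2; LiveBLAzer read first, then CellTiter-Glo 30 min RT, luminescence.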

[3] = target: Androgen receptor (Homo sapiens) (UniProt P10275); assay: qHTS assay to identify small molecule agonists of the androgen receptor (AR) signaling pathway in the presence of an antagonist (AID 1259381); further: nearly all actives have a fitted effect of over 15% in size
Chain of Androgen receptor (Homo sapiens) (P10275 whole entry, looked up): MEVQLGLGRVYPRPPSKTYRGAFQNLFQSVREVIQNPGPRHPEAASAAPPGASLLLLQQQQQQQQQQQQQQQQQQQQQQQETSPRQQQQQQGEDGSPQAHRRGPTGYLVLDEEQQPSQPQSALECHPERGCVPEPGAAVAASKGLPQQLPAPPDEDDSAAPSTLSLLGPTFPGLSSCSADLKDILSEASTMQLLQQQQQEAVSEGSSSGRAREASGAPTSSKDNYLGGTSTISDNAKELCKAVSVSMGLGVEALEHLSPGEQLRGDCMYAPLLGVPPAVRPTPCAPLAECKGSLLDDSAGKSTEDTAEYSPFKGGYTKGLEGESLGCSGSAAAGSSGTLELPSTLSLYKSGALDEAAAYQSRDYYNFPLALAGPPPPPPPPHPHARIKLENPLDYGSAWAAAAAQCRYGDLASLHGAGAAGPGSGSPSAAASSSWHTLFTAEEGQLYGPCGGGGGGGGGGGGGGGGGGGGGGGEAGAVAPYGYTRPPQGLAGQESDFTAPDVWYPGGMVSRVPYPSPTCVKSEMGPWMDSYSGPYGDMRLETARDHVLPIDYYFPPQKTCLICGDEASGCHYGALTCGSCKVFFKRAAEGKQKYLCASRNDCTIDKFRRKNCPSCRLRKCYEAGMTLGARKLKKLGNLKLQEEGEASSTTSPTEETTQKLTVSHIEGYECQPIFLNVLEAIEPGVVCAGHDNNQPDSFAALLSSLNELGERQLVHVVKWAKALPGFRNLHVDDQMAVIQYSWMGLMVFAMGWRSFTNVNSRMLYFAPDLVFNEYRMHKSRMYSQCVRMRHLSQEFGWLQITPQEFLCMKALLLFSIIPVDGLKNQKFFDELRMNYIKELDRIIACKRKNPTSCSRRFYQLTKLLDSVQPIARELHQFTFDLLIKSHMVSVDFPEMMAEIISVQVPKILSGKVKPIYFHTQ
How it was run: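 MDA-kb2 cells, 3,000/well, rested 5hr at 37C/0% CO2 → nilutamide 3.0uM final or buffer → compounds, 15 conc. → 16hr at 37C → ONE-Glo, 30min RT → luminescence.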

[4] = qHTS assay to identify small molecule antagonists of the estrogen receptor beta (ER-beta) signaling pathway - cell viability counter screen (AID 1259382; active means well fitted curve in the direction sought with a large enough effect in the repeat runs; an effect the other way counts as inactive or inconclusive; further: series mostly up to about 92 µM; nearly all actives have a fitted effect of over 55% in size)
How it was run: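 Cells: ER-beta-UAS-bla HEK293T, 2,000/well, 2% CS-FBS, 6 hr settle. Cpd + E2 (1nM final), 16 hr, 37C/5% CO2. Bla FRET substrate 2 hr RT, then CellTiter-Glo 30 min RT, luminescence.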

[5] = target: Estrogen receptor (Homo sapiens) (UniProt P03372); assay: qHTS assay to identify small molecule agonists of the estrogen receptor alpha (ER-alpha) signaling pathway in the presence of an antagonist (AID 1259383); further: top concentration of the series differs between compounds; nearly all actives have a fitted effect of over 15% in size
Chain of Estrogen receptor (Homo sapiens) (P03372 whole entry, looked up): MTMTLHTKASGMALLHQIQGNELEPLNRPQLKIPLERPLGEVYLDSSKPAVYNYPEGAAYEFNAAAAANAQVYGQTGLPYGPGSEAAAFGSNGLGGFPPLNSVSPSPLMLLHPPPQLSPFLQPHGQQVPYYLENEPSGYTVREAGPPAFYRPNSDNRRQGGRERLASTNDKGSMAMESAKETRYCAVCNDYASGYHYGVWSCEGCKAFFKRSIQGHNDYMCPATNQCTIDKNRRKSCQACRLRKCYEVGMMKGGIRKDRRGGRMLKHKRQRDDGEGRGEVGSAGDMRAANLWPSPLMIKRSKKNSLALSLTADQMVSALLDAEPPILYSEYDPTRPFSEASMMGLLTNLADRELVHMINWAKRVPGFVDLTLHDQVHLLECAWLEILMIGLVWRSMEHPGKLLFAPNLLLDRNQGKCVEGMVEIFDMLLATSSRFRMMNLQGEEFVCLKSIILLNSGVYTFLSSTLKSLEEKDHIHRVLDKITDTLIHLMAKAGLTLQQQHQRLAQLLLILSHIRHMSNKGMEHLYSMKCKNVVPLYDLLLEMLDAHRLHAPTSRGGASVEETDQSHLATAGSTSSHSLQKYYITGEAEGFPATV
How it was run: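 VM7Luc4E2, endog. ER-alpha + 4×ERE-luc; charcoal-stripped FBS, phenol red-free, 5 d; 24hr plating; +10.0nM ICI-182,780 (final); cpds 15 conc, 22hr, 37C/5% CO2; ONE-Glo luminescence.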

[6] = qHTS assay to identify small molecule agonists or antagonists of the thyroid stimulating hormone receptor (TSHR) signaling pathway - wild type cell line counter screen (AID 1259384)
How it was run: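 Wild-type HEK293 cells were plated 18 h at 37 C/5% CO2, pin-dosed with compound plus Ro20-1724 medium, held 30 min at room temperature, then given cAMP-d2 and anti-cAMP-cryptate; fluorescence was read after 1 h. Fifteen concentrations, triplicate.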

[7] = target: Thyrotropin receptor (Homo sapiens) (UniProt P16473); assay: qHTS assay to identify small molecule antagonists of the thyroid stimulating hormone receptor (TSHR) signaling pathway (AID 1259385); further: nearly all actives have a fitted effect of over 20% in size
Chain of Thyrotropin receptor (Homo sapiens) (P16473 whole entry, looked up): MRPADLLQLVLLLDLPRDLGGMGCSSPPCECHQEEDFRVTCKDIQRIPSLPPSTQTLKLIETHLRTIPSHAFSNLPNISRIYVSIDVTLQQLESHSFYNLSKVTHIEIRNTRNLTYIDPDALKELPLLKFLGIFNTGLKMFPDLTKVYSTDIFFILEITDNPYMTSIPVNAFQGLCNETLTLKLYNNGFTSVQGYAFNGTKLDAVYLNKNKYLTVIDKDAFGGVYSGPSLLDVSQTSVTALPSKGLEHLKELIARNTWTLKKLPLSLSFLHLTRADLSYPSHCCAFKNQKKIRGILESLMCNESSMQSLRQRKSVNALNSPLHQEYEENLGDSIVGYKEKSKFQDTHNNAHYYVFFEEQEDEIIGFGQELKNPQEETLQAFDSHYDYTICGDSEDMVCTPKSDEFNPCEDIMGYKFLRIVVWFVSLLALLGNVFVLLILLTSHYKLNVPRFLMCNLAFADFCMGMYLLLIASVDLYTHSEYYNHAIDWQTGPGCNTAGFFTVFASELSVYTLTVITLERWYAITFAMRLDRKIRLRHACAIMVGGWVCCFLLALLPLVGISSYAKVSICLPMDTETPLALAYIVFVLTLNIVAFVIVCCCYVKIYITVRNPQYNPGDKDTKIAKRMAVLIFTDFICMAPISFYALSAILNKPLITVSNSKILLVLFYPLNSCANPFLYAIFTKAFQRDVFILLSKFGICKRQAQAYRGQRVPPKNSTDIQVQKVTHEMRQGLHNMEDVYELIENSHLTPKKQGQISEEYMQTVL
How it was run: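 TSHR-HEK293 cells were plated and held 18 h at 37C/5% CO2, then given compound plus Ro20-1724 and stimulated with TSH at 1.5 ng/mL final. After 30 min at room temperature, cAMP was detected with cAMP-d2/anti-cAMP-cryptate (1 h) by fluorescence.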

[8] = qHTS assay to identify small molecule agonists of the estrogen receptor alpha (ER-alpha) signaling pathway in the presence of an antagonist - cell viability counter screen (AID 1259386; active means well fitted curve in the direction sought with a large enough effect in the repeat runs; an effect the other way counts as inactive or inconclusive;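 further: series mostly up to about 92 µM; cells exposed to compounds for 22 h at 37 °C before the viability read; nearly all actives have a fitted effect of over 30% in size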)
How it was run: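 VM7Luc4E2, stripped-serum pre-culture 5 d; 24hr plating; +ICI-182,780 10.0nM final; cpds 15 conc, 22hr, 37C/5% CO2; CellTiter-Fluor added at 21hr, fluorescence 1hr later.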

[9] = target: Progesterone receptor (Homo sapiens) (UniProt P06401); assay: qHTS assay to identify small molecule agonists of the progesterone receptor (PR) signaling pathway (AID 1346784); further: nearly all actives have a fitted effect of over 30% in size
Chain of Progesterone receptor (Homo sapiens) (P06401 whole entry, looked up): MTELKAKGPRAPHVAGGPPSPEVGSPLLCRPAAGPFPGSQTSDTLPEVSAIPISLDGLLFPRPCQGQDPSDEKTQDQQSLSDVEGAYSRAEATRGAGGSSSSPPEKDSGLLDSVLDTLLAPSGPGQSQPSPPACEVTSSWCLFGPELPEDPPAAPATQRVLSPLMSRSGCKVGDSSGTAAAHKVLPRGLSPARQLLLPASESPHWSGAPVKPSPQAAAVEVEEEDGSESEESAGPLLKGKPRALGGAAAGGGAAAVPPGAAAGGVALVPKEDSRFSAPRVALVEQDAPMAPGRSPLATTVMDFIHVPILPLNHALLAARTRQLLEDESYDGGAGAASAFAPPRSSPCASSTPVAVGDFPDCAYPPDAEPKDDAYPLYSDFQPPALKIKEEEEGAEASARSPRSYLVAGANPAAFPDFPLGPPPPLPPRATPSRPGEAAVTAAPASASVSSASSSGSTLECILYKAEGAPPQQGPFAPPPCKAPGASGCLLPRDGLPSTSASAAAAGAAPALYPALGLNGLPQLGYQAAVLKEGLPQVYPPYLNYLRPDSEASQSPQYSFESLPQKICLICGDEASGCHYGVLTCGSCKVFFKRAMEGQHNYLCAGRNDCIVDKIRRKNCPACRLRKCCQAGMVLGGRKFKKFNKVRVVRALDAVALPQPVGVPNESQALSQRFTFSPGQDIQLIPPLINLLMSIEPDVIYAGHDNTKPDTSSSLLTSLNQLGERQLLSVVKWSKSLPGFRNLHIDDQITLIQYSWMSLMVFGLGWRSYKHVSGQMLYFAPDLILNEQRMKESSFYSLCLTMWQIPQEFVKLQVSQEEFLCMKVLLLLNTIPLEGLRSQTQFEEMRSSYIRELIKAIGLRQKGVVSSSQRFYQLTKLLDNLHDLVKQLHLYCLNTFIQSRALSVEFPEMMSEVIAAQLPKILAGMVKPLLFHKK
How it was run: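 The screen uses PR-UAS-bla HEK 293T cells in charcoal-stripped serum (2%). Compounds are applied for 16 hr at 37C after a 6 hr pre-incubation, and reporter activity is detected with a FRET beta-lactamase substrate after 2 hr at room temperature.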

[10] = target: Estrogen receptor beta (Homo sapiens) (UniProt Q92731); assay: qHTS assay to identify small molecule antagonists of the estrogen receptor beta (ER-beta) signaling pathway (AID 1259378; active means well fitted inhibition curve with a large enough effect in the signal ratio in the repeat runs, not every such curve was filed as active; the % refers to the signal ratio)
Chain of Estrogen receptor beta (Homo sapiens) (Q92731 whole entry, looked up): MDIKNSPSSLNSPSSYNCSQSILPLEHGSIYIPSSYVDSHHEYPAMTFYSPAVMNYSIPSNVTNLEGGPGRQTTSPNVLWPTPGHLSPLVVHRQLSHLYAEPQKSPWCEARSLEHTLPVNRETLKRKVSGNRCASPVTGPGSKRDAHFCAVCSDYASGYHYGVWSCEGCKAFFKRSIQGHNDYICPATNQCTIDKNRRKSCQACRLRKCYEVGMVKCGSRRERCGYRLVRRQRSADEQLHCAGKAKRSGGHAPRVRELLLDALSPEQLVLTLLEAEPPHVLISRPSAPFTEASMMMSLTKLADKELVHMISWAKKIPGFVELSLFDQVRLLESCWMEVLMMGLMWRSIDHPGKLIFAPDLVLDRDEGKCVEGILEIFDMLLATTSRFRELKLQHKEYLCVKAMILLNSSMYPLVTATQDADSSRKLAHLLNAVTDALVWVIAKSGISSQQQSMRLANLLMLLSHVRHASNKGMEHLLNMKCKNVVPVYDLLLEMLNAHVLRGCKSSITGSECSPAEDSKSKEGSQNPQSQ
How it was run: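 ER-beta-UAS-bla HEK293T (GripTite) cells in 2% charcoal-stripped FBS medium were preincubated 6 hr at 37C, dosed with compound, then stimulated with 1 nM E2 (final) for 16 hr; beta-lactamase reporter read by B/G FRET fluorescence after 2 hr substrate loading.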
On the % scale 0 is the no-effect control and ±100 the full control effect.

Cc1ccc(C(=O)c2ccc(CC(=O)O)n2C)cc1
inactive: Potency [1] | Potency [2] | Potency [3] | outcome [4] | outcome [5] | outcome [6] | outcome [7] | Potency [8] | Potency [9]

CC1=NN(c2cccc(S(=O)(=O)O)c2)C(=O)C1
inactive: Potency [1] | Potency [2] | Potency [3] | outcome [4] | outcome [5] | outcome [6] | outcome [7] | Potency [8] | Potency [9]

COc1c(N2CCNC(C)C2)c(F)cc2c(=O)c(C(=O)O)cn(C3CC3)c12 (stereo not drawn)
inactive: Potency [10] | Potency [1] | Potency [2] | outcome [4] | Potency [8] | Potency [9]

CCCCS(=O)(=O)N[C@@H](Cc1ccc(OCCCCC2CCNCC2)cc1)C(=O)O
inactive: Potency [1] | Potency [2] | Potency [3] | outcome [4] | outcome [5] | outcome [6] | outcome [7] | Potency [8] | Potency [9]

CO[C@@]1(NC(=O)CSC[C@@H](N)C(=O)O)C(=O)N2C(C(=O)O)=C(CSc3nnnn3C)CS[C@@H]21
inactive: Potency [1] | Potency [2] | Potency [3] | outcome [4] | outcome [5] | outcome [6] | outcome [7] | Potency [8] | Potency [9]

CCC(C)(CCCC(C)C)OC(C)=O (stereo not drawn)
inactive: Potency [10] | Potency [1] | outcome [4] | outcome [5] | outcome [6] | outcome [7] | Potency [8] | Potency [9]

Cc1coc2ccccc2c1=O
inactive: Potency [1] | Potency [2] | Potency [3] | outcome [4] | outcome [6] | outcome [7] | Potency [8] | Potency [9]

O=S(=O)(O)c1cccc(S(=O)(=O)O)c1
inactive: Potency [1] | Potency [2] | Potency [3] | outcome [4] | outcome [5] | outcome [6] | outcome [7] | Potency [8] | Potency [9]

Cc1nc2ccc(CN(C)c3ccc(C(=O)N[C@@H](CCC(=O)O)C(=O)O)s3)cc2c(=O)[nH]1
inactive: Potency [1] | Potency [3] | outcome [6] | outcome [7] | Potency [8] | Potency [9]
active: Potency [2] 150 nM

CCN(C=O)CC
inactive: Potency [10] | Potency [1] | outcome [4] | outcome [6] | outcome [7] | Potency [8]

CN(C)C(=O)Oc1ccc[n+](C)c1
inactive: Potency [1] | Potency [2] | outcome [4] | outcome [5] | outcome [6] | outcome [7] | Potency [8]

Nc1c2c(nc3c1CCC3)CCCC2
inactive: Potency [1] | Potency [2] | Potency [3] | outcome [4] | outcome [5] | outcome [6] | outcome [7] | Potency [8] | Potency [9]

Cc1cc(C)c(N=Nc2c(O)c(S(=O)(=O)O)cc3cc(S(=O)(=O)O)ccc23)cc1C
inactive: activity change, negative = cytotoxicity [1] -11.3% [at 8.39 µM] | activity change, negative = cytotoxicity [2] -5.12% [at 8.39 µM] | activity change, negative = cytotoxicity [4] 8.89% [at 8.39 µM] | activation [5] -2.23% [at 8.39 µM] | cAMP activity change [6] 2.77% [at 8.39 µM] | activity change, negative = inhibition [7] -1.06% [at 8.39 µM]

CNC(=O)Nc1ccc(Cl)c(Cl)c1
inactive: Potency [10] | Potency [1] | Potency [3] | outcome [4] | outcome [5] | outcome [6] | outcome [7] | Potency [8] | Potency [9]

C=C[Si](OC(C)=O)(OC(C)=O)OC(C)=O
inactive: Potency [1] | Potency [2] | Potency [3] | outcome [4] | outcome [5] | outcome [6] | outcome [7] | Potency [8]

CC(=O)N[C@H]1[C@H]([C@H](O)[C@H](O)CO)OC(C(=O)O)=C[C@@H]1N=C(N)N
inactive: Potency [1] | Potency [2] | Potency [3] | outcome [4] | outcome [5] | outcome [6] | outcome [7] | Potency [8] | Potency [9]

O=C(c1ccccc1O)c1ccccc1O
inactive: Potency [1] | Potency [2] | Potency [3] | outcome [4] | outcome [5] | outcome [6] | outcome [7] | Potency [8] | Potency [9]

CCCCCCCCCCCCCCC(=O)O
inactive: Potency [1] | Potency [2] | outcome [4] | outcome [5] | outcome [6] | outcome [7] | Potency [8]

NC(=O)NC1N=C([O][Al])NC1=O (stereo not drawn)
inactive: Potency [1] | Potency [2] | Potency [3] | outcome [4] | outcome [6] | outcome [7] | Potency [8] | Potency [9]

O=C(O)c1cn(C2CC2)c2cc(N3CCNCC3)c(F)cc2c1=O
inactive: Potency [1] | Potency [2] | outcome [4] | outcome [5] | outcome [6] | outcome [7] | Potency [8]

CO[C@@]1(NC(=O)C(C(=O)O)c2ccc(O)cc2)C(=O)N2C(C(=O)O)=C(CSc3nnnn3C)CO[C@@H]21 (stereo partly drawn)
inactive: Potency [1] | Potency [2] | outcome [4] | outcome [5] | outcome [6] | outcome [7] | Potency [8]

COCCOC[C@H](CC1(C(=O)NC2CCC(C(=O)O)CC2)CCCC1)C(=O)Oc1ccc2c(c1)CCC2 (stereo partly drawn)
inactive: Potency [10] | Potency [2] | Potency [3] | outcome [4] | outcome [5] | outcome [6] | outcome [7] | Potency [9]

Cc1onc(-c2c(Cl)cccc2Cl)c1C(=O)Cl
inactive: Potency [10] | Potency [1] | Potency [3] | outcome [4] | outcome [5] | outcome [6] | outcome [7] | Potency [8] | Potency [9]
